Source: PubChem (National Center for Advancing Translational Sciences (NCATS))
Only some compounds are listed: those with a hit (about 19% of all), similar ones and a draw of the others.
HT1080 IDH1KD tx: qHTS for induction of synthetic lethality in tumor cells producing 2HG: qHTS for the HT-1080-IDH1KD cell line; 360,000 compounds, 2% hits; Potency, µM (series often up to 46.1 µM), for the others: at the highest dose activity, negative = toxicity, most hits filed as cytotoxic; HT-1080 IDH1 knockdown viability, ATP luminescence, 48 h; AID 686971, 2013;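 also: 0% = DMSO wells and -100% = cell-free medium wells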
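IDH1KD HT-1080 cells, 750/well, RPMI + 5% FBS; compound pinned after 2 h settling; 48 h, 37 °C; CellTiter-Glo luminescence; % activity normalised to DMSO and no-cell wells; curves fitted, classed by r2 and efficacy.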
HT1080-NT tox: qHTS for induction of synthetic lethality in tumor cells producing 2HG: qHTS for the HT-1080-NT fibrosarcoma cell line; 360,000 compounds, 1.6% hits; HT-1080-NT fibrosarcoma viability, CellTiter-Glo ATP luminescence, 48 h; AID 686970, 2013; Potency, µM (top dose mostly 46.1 µM), without a hit: at the highest dose activity, negative = less viability, most hits filed as cytotoxic;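 also: NT is the 2HG producing partner of a matched IDH1 knockdown line; 0% = DMSO-treated cells and -100% = media-only wells without cells; nearly all actives have a fitted effect of over 55% in size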
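Toxicity toward the 2HG-producing NT line was scored as %Activity, normalised to DMSO and no-cell wells, from CellTiter-Glo luminescence after 48 hours' treatment.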
KB-3-1 tox: qHTS assay for MDR1-selective chemotherapeutics: Primary screen using the parental adenocarcinoma cell KB-3-1; KB-3-1 viability, CellTiter-Glo ATP luminescence, 72 h; Potency, µM (doses to about 46.1 µM), most hits filed as cytotoxic; 400,000 compounds, 1.4% hits; AID 1347075, 2019; also: nearly all actives have a fitted effect of over 60% in size
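Parental KB-3-1 viability, qHTS format: 72 h compound exposure, 37 °C; CellTiter-Glo; media-only wells and DMSO plates as controls; concentration-effect fits on corrected data.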
KB-V1 MDR tox: qHTS assay for MDR1-selective chemotherapeutics: Primary screen using the drug-selected MDR subline cells KB-V1; KB-V1 MDR cells viability, CellTiter-Glo, 72 h; Potency, µM (series often up to 46.1 µM), usual class: cytotoxic; 400,000 compounds, 3.4% hits; AID 1347076, 2019; also: nearly all actives have a fitted effect of over 60% in size
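Compound-treated KB-V1 multidrug-resistant cells, 72 h, 37 degrees C; viability by CellTiter-Glo. Fitted qHTS curves give the values.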
TDP1 cell noCPT: qHTS for Inhibitors of human tyrosyl-DNA phosphodiesterase 1 (TDP1): qHTS in cells in absence of CPT | AID 686978, 2013 | DT40 Tdp1-/- hTDP1 cells, no CPT, ATP luminescence, 48 h | Potency, µM (titrated, usually from 46.2 µM), for the others: top-dose activity change, negative = growth inhibition, most hits filed as inhibitors | 420,000 compounds, 15% hits; also: nearly all actives have a fitted effect of over 55% in size
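Chicken DT40 Tdp1-/- cells complemented with human TDP1, screened without camptothecin (DMSO vehicle only), 400 cells/well. Compounds pin-transferred, cells incubated at 37 °C for at least 48 hr. Growth read as ATP-dependent luminescence (CellTiter-Glo, 30 min at RT).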
TDP1 cell CPT: qHTS for Inhibitors of human tyrosyl-DNA phosphodiesterase 1 (TDP1): qHTS in cells in presence of CPT; Potency, µM (top dose mostly 46.2 µM), for inactives: at the highest dose activity change, negative = growth inhibition, actives largely listed as inhibitors; 420,000 compounds, 12% hits; chicken DT40 Tdp1-/-;hTDP1 cells + 20 nM CPT, ATP luminescence, 48 h; AID 686979, 2013; also: nearly all actives have a fitted effect of over 55% in size
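Chicken DT40 Tdp1-/- cells stably complemented with human TDP1 were seeded at 400 cells/well in medium containing 20 nM camptothecin, exposed to pin-transferred compounds, and grown at 37 °C for at least 48 hr. Viability was read as ATP luminescence.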
An asterisk follows results filed as active; i = inactive; ? = inconclusive; nt = not tested or not shown. Calls follow the shape of the dose curve; as a rule, active = well fitted curve in the direction sought with a large enough effect; inconclusive = small, poorly fitted or top-dose-only effect, or another doubt; inactive = no such curve, though single readings can be large; an effect the other way counts as inactive or inconclusive. Unless noted, % is scaled to controls: 0 for no effect and ±100 for the full control effect; potency is read from the fitted curve at half-maximal effect.

SMILES | HT1080 IDH1KD tx | HT1080-NT tox | KB-3-1 tox | KB-V1 MDR tox | TDP1 cell noCPT | TDP1 cell CPT
CCN(CC(=O)Nc1ccc(OC)cc1)C(=O)c1oc2c(Cl)cccc2c1C | -17% | -26% | i | i | -21% | 2%
Cc1ccc(C2(C)NC(=O)N(CC(=O)N3CCN(S(=O)(=O)c4ccc(Cl)s4)CC3)C2=O)cc1 (stereo unspecified) | -9% | -4% | ? | ? | ? | 21µM*
CCOc1ccccc1NC(=O)CSc1nc2c(oc3ccccc32)c(=O)n1Cc1ccco1 | nt | nt | i | i | 21µM* | 16µM*
Cc1ccnn1-c1ccc(C(=O)NCc2ccccc2CN2CCOCC2)cc1 | 0% | 8% | i | i | 18µM* | 21µM*
CC(C)(C)NC(=O)NC(=O)COC(=O)COc1ccc(Cl)cc1Cl | 12% | 19% | i | i | ? | 18µM*
CC(C)CN(CC(C)C)C(=O)COc1ccccc1C(N)=O | -3% | 3% | i | i | 12µM* | ?
O=C(NCc1ccc2c(c1)OCO2)C(=O)Nc1cc2c3c(c1)CC(=O)N3CCC2 | 1% | -3% | ? | ? | -20% | 1%
Cc1cccc(N2CCN(C(=O)CCCCCn3c(=S)[nH]c4ccc(N5CCOCC5)cc4c3=O)CC2)c1C | 0% | 6% | i | i | 6.5µM* | 16µM*
O=C1C=CC(=O)c2c(O)c(Cl)c(Cl)c(O)c21 | nt | nt | nt | nt | 2.1µM* | ?
CCn1cc(C(=O)NCc2ccc(Cl)cc2)c(=O)c2cc(S(=O)(=O)N3CCc4ccccc4C3)ccc21 | nt | nt | i | i | ? | -16%
NS(=O)(=O)c1ccc(NC(=O)CN2CCN(S(=O)(=O)/C=C/c3ccccc3)CC2)cc1 | 1% | 0% | i | i | -15% | -4%
Cc1ccc(CNC(=O)C2CCN(S(=O)(=O)c3ccc(Br)s3)CC2)cc1 | 1% | -4% | i | i | ? | -27%
Cc1cc(NC(=O)Nc2nc3c(s2)CCCCCC3)ccc1Br | nt | nt | i | i | 18µM* | 21µM*
COC(=O)[C@@]12C[C@@H](CC(=O)NCc3ccccc3)C(=O)N(CCc3ccc(OC)c(OC)c3)C1=CCC(C)(C)C2 | -4% | -21% | i | ? | 13µM* | 13µM*
CC(C)NC(=O)N(C)C[C@H]1Oc2ccc(NC(=O)Nc3ccc(C(F)(F)F)cc3)cc2C(=O)N([C@H](C)CO)C[C@@H]1C | -7% | -5% | i | i | -16% | -8%
COc1cc(NCC2COc3c(ccc(OC)c3OC)C2=O)c([N+](=O)[O-])cc1OC (stereo unspecified) | -6% | -14% | i | ? | 18µM* | 18µM*
Cc1ccc(NC(=O)c2c(NC(=O)C(F)(F)F)sc3c2CCCCC3)cc1 | nt | nt | nt | nt | 3.7µM* | 2.6µM*
COc1ccc(N2CCN(c3n[nH]c(N)n3)CC2)cc1 | 2% | 15% | i | i | -29% | -12%
O=C1ON=C(c2ccccc2)/C1=C/c1ccc(-c2ccccc2[N+](=O)[O-])o1 | ? | -23% | ? | ? | 15µM* | 12µM*
C/C=C/c1ccc(OCCOCCNCc2ccccc2)c(OC)c1 | -30% | ? | i | i | 18µM* | ?
CC(C)CN1C(=O)CN(S(C)(=O)=O)CC1(C)C(=O)Nc1ccc2c(c1)OCCO2 (stereo unspecified) | 0% | -1% | i | i | -1% | 2%
CCN(CC)CCNc1ncnc2c1sc1nc(N3CCOCC3)c3c(c12)CCCC3 | 10% | 2% | 15µM* | ? | ? | ?
Cc1cc(Br)cn2c(Cc3ccccc3)c(-c3cccc(Cl)c3)nc12 | -8% | 2% | i | i | 23µM* | 13µM*
Cc1cccc(Cn2c(SCc3ccc(C(=O)NC4CCCCC4)cc3)nc3ccncc32)c1 | nt | nt | i | i | -19% | -9%
O=C1c2ccccc2C(O)N1c1cccnc1 (stereo unspecified) | 2% | 16% | i | i | -2% | 18%
SMILES | HT1080 IDH1KD tx | HT1080-NT tox | KB-3-1 tox | KB-V1 MDR tox | TDP1 cell noCPT | TDP1 cell CPT
O=C(NC1CC2CCCC(C1)N2CC(=O)N1CCCc2ccccc21)C1CCCCC1 (stereo unspecified) | 21% | 10% | i | i | -30% | -11%
CN(Cc1c(F)cccc1Cl)C(=O)C1=CC=CN2CCS(=O)(=O)N=C12 | 10% | 7% | i | ? | 21% | -16%
CCCS(=O)(=O)NC(=O)C1(C)CCN(C(=O)c2ccc3ccccc3n2)C1 (stereo unspecified) | 0% | 27% | i | i | -13% | -1%
O=c1[nH]c(SCc2c(F)cccc2Cl)nc2c1CCC2 | nt | nt | i | i | ? | ?
CCCS(=O)(=O)N1CC(=O)N(c2ccccc2C)C(C)(C(=O)NC2CCCCC2)C1 (stereo unspecified) | nt | nt | i | i | -1% | -13%
CCOc1cc(CNc2ccc(O)cc2)ccc1OCc1ccc(Cl)cc1Cl | -22% | -7% | i | ? | 15µM* | 15µM*
O=C(COC(=O)c1ccc(O)cc1)Nc1ccc2c(c1)OCCO2 | -2% | -4% | i | i | 3.3µM* | 10µM*
Cc1c(C(=O)NCCc2ccccc2)oc2ccccc12 | 16% | 20% | i | i | -17% | -25%
CC(C)=CCn1c2ccc(NC(=O)Nc3cccnc3)cc2c(=O)n1C | 10% | ? | i | i | ? | -30%
CCNc1ncc2nc(-c3ccccc3)c(=O)n(C)c2n1 | nt | nt | nt | nt | 1% | -1%
COc1ccc2ccccc2c1CNCCN1CCOCC1 | 6% | 4% | i | i | -2% | -21%
CCc1ccc(-c2nn(CC(=O)NC3CCCC3)c3c2cnc2ccc(F)cc23)cc1 | nt | nt | i | i | -15% | -22%
Cc1ccc(S(=O)(=O)CCc2nnc(NC(=O)c3ccccn3)s2)cc1 | -1% | -8% | i | i | 21µM* | ?
Cc1ccc(NC(=O)CCS(=O)(=O)c2ccc3c(c2)NC(=O)C(C)S3)nc1 (stereo unspecified) | -1% | -1% | i | i | -9% | 6%
CCn1c(=N)c(C(=O)NC)cc2c(=O)n3cccc(C)c3nc21 | -1% | -23% | i | i | 16µM* | ?
